This note sets out measurements from PubChem BioAssay (Tox21).

Structures are written as SMILES. Several values for one entry are separate records, joined by “and”; a condition that tells them apart may be missing. Equal values may be shown once. Inconclusive results are not listed. Where a structure was tested more than once in an assay, its records may differ in their call. Activity calls are given as the source filed them. Unless noted, calls follow the shape of the dose curve; as a rule, active = well fitted curve in the direction sought with a large enough effect in the repeat runs; inconclusive = weak or mixed curves; inactive = no such curve, though single readings can be large; an effect the other way counts as inactive or inconclusive.

Assay [1] is described as follows: qHTS assay for small molecules that induce genotoxicity in human embryonic kidney cells expressing luciferase-tagged ATAD5 (AID 651632). Also: nearly all actives have a fitted effect of over 15% in size. Summed up:
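HEK293T cells carrying a luciferase reporter tagged to ATAD5 were exposed to compound or DMSO vehicle for 16 hr at 37C, 5% CO2. Amplite was added, and after 30 min at room temperature luciferase activity was read as a marker of ATAD5 induction.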

Assay [2] in a line: qHTS assay for small molecule agonists of the p53 signaling pathway - cell viability (AID 651633; calls by dose curve; also: nearly all actives have a fitted effect of over 30% in size; also: potency is read from the fitted curve at half-maximal effect). Summed up:
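Viability counter-read: CellTiter-Glo luminescence (30 min, room temperature) in the same p53RE-bla plates. These plates had been exposed to compounds for 16 h at 37 C.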

Assay [3] in a line: qHTS assay for small molecules that induce genotoxicity in human embryonic kidney cells expressing luciferase-tagged ATAD5 - cell viability (AID 651634; calls by dose curve; also: nearly all actives have a fitted effect of over 25% in size; also: potency is read from the fitted curve at half-maximal effect). Summed up: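 HEK293T cells expressing luciferase-tagged ATAD5 were exposed to compound or DMSO for 15.5 hr at 37C, 5% CO2. Viability was then read as live-cell protease activity by CellTiter-Fluor fluorescence after 30 min at 37C.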

Assay [4] can be described thus: qHTS assay for small molecule disruptors of the mitochondrial membrane potential - cell viability (AID 720634; calls by dose curve; also: nearly all actives have a fitted effect of over 20% in size; also: potency is read from the fitted curve at half-maximal effect). Put shortly:
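HepG2 cells seeded overnight at 37 C, then exposed to compound or DMSO for 1 hr at 37 C, 5% CO2. m-MPI dye added, then CellTiter-Glo for 30 min at room temperature; viability read as ATP luminescence.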

Assay [5] is described as follows: qHTS assay for small molecule disruptors of the mitochondrial membrane potential (AID 720635). Also: potency is read from the fitted curve at half-maximal effect. Put shortly: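 Mitochondrial membrane potential tracked with Mito-MPS dye, red aggregates (ex 540/em 590 nm) against green monomers (ex 490/em 535 nm). Compound treatment 1 hr at 37C, dye 30 min in HepG2.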
A short description of assay [6]: qHTS assay to test for compound auto fluorescence at 590 nm (red) in HepG2 cells (AID 720674). Put shortly:
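1 hr compound incubation on HepG2 cells, 37 C, 5% CO2; plate read ex 540 nm / em 590 nm; intensities reported as Rose Bengal sodium equivalents.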

A short description of assay [7]: qHTS assay to test for compound auto fluorescence at 535 nm (green) in HepG2 cells (AID 720675).
Assay [8] can be described thus: qHTS assay to test for compound auto fluorescence at 460 nm (blue) in HEK293 cells (AID 720678). Put shortly: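 HEK293 cells (2,000/well, medium with 10% dialyzed FBS) attached 4-5 hr, then exposed to compound overnight at 37C, 5% CO2. Blue fluorescence read at 405/460 nm, with triamterene as reference fluorophore.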
Assay [9] in a line: qHTS assay to test for compound auto fluorescence at 590 nm (red) in HEK293 cells (AID 720679). Summed up: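 HEK293 cells (2,000/well, 10% dialyzed FBS) attached 4-5 hr, then dosed with compound or DMSO and incubated overnight at 37C, 5% CO2. Red fluorescence read at 540/590 nm, Rose Bengal sodium as reference fluorophore.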
Assay [10] can be described thus: qHTS assay to test for compound auto fluorescence at 535 nm (green) in HEK293 cells (AID 720680).
The nature of assay [11]: qHTS assay to test for compound auto fluorescence at 460 nm (blue) in HEK293 cell free culture (AID 720681). Summed up: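 Blue fluorescence (Ex 405/Em 460 nm, triamterene-equivalent) was read immediately after pin transfer of compound or DMSO into medium (DMEM, 10% FBS) without cells.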
Assay [12] in a line: qHTS assay to test for compound auto fluorescence at 535 nm (green) in HEK293 cell free culture (AID 720682). Put shortly:
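Green-label autofluorescence (485 nm excitation, 535 nm emission) measured on compound added to cell-free culture medium (DMEM, 10% FBS). Output is expressed relative to fluorescein.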

The nature of assay [13]: qHTS assay to test for compound auto fluorescence at 590 nm (red) in HEK293 cell free culture (AID 720683). Put shortly:
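Red-channel autofluorescence of compounds in culture medium (DMEM, 10% FBS), no cells, measured at 540/590 nm. Rose Bengal sodium is the reference fluorophore for equivalence.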

A short description of assay [14]: qHTS assay to test for compound auto fluorescence at 590 nm (red) in HepG2 cell free culture (AID 720684). Put shortly: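 Plate contents were MEM with 10% FBS plus test compound or DMSO, no cells. Fluorescence was recorded with 540 nm excitation and 590 nm emission.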
Assay [15] in a line: qHTS assay to test for compound auto fluorescence at 460 nm (blue) in HepG2 cell free culture (AID 720685). Summed up: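 Compound (23 nL) or DMSO pinned into cell-free MEM with 10% FBS; blue fluorescence read at 405/460 nm excitation/emission, expressed as auto-fluorescence equivalency to triamterene.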
The nature of assay [16]: qHTS assay to test for compound auto fluorescence at 460 nm (blue) in HepG2 cells (AID 720687). Put shortly:
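Blue-channel autofluorescence (Ex/Em 405/460 nm, triamterene-equivalent) was measured after 1 hr compound exposure at 37 C, 5% CO2. Cells were HepG2, plated overnight at 37 C in MEM plus 10% FBS.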

Assay [17] is described as follows: qHTS assay to test for compound auto fluorescence at 535 nm (green) in HepG2 cell free culture (AID 720686).
For assay [18], the target named is Glucocorticoid receptor (Homo sapiens) (UniProt P04150). The experiment in a line: qHTS assay to identify small molecule antagonists of the glucocorticoid receptor (GR) signaling pathway (AID 720692; active = well fitted inhibition curve with a large enough effect in the signal ratio in the repeat runs, not every such curve was filed as active; the % refers to the signal ratio; also: potency is read from the fitted curve at half-maximal effect). Put shortly:
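GR-bla HeLa cells (beta-lactamase reporter under glucocorticoid response element) were pre-plated 4 h at 37 C, treated with compounds plus 5 nM dexamethasone (final) for 18 h, then read by LiveBLAzer B/G FRET fluorescence after 2 h.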

Assay [19] has the same target. As to the kind of experiment: qHTS assay to identify small molecule agonists of the glucocorticoid receptor (GR) signaling pathway (AID 720691; active = well fitted activation curve with a large enough effect in the signal ratio in the repeat runs, not every such curve was filed as active; the % refers to the signal ratio). Put shortly: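 GR-bla HeLa cells (beta-lactamase reporter under glucocorticoid response element) were plated 4 h at 37 C/5% CO2, given compounds in DMSO, and incubated 18 h at 37 C. LiveBLAzer B/G FRET substrate was added for 2 h at room temperature, then fluorescence intensity read.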

Chain of Glucocorticoid receptor (Homo sapiens) (P04150 whole entry, looked up): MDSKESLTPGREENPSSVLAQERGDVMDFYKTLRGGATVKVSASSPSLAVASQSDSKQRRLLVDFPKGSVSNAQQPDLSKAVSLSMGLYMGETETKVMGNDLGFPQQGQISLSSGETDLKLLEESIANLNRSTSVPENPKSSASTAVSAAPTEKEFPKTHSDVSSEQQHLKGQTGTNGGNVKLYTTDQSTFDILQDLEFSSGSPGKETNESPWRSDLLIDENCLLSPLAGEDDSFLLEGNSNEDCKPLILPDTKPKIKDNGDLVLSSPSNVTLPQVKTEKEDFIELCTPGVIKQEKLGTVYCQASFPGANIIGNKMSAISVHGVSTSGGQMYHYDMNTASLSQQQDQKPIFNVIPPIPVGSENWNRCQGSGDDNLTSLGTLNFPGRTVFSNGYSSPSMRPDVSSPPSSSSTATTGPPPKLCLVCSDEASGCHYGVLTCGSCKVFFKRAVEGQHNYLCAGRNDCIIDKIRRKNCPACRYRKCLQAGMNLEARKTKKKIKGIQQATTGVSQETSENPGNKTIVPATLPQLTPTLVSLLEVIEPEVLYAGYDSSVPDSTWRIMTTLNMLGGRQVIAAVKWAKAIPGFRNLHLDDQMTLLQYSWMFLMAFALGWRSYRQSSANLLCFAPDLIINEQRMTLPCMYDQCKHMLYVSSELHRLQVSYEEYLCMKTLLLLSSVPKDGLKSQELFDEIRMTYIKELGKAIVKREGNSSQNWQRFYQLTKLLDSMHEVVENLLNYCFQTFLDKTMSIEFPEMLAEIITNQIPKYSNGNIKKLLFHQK

`CCCCCCCC[N+](C)(CCCCCCCC)CCCCCCCC`: the Potency result in [1], in assay [8], in assay [11], in assay [15] and in assay [16] was “inactive” in each case. Besides, the Potency in assay [2] was 10.8 µM (active) and 24.4 µM (active) and 24.3 µM (active); in assay [3] it was 21.6 µM (active) and 19.3 µM (active); in assay [4], 27.3 µM (active) and 54.5 µM (active); in [5], 1.72 µM (active) and 770 nM (active) and 2.43 µM (active). In addition, the outcome in assay [6], in assay [7], in assay [9], in [10], in [12] and in assay [13] was inactive. Also, in assay [14], the result was inactive.

On to `CC(C)(c1ccccc1)c1ccc(O)cc1`, for which the Potency result in assay [1], in [3], in [8], in assay [11], in assay [15] and in [16] was “inactive” in each case. The Potency in [4] is 48.2 µM (active) and inactive; in assay [5], 3.04 µM (active) and 3.86 µM (active); in assay [18] it was 48.6 µM (active) and 54.9 µM (active). The compound was classed as inactive in assay [6], in assay [7], in assay [9], in assay [10], in assay [12] and in assay [13]. In addition, the compound was classed as inactive in [14] and in assay [17].

For the compound `CCCCCCCCCc1ccc(O)cc1`, the Potency result in assay [1], in [8], in assay [11], in assay [15] and in [16] was “inactive” in each case. The Potency in assay [4] was 17.4 µM (active); in [5], 6.18 µM (active). Also, the result in assay [6], in assay [7], in [9], in assay [10], in assay [12] and in [13] was inactive. For the same compound, the compound was called inactive in assay [14] and in [17].

As for `Nc1ncn[nH]1`, the Potency entry in assay [1], in [2], in [3], in [4], in assay [5] and in [8] was “inactive” in each case. Besides, the Potency result in [11], in assay [15], in assay [16] and in [18] was “inactive” each time. Further, the compound was classed as inactive in [6], in [7], in assay [9], in assay [10], in assay [12] and in assay [13]. Moreover, the call in assay [14], in [17] and in assay [19] was inactive.

Regarding `[Cl-].[Cl-].[Cl-].[Fe+3]`, the Potency result in [3], in [8], in [11], in assay [15] and in [16] was “inactive” throughout. The outcome in assay [6], in assay [7], in assay [9], in [10], in assay [12] and in assay [13] was inactive. Further, the compound was called inactive in [14].

`CC(C)(c1ccccc1)c1ccc(O)c(C(C)(C)c2ccccc2)c1`: the Potency result in assay [1], in assay [8], in assay [11], in assay [15] and in assay [16] was “inactive” throughout. For the same compound, the Potency was 13.6 µM (active) and 30.6 µM (active) in assay [2]; 60.6 µM (active) in assay [3]; 1.52 µM (active) and 2.43 µM (active) in assay [5]. Moreover, the call in assay [6], in assay [7], in [9], in assay [10], in assay [12] and in assay [13] was inactive. The result in assay [14] and in [17] was inactive.

Take `OCCOCCO`: the Potency entry in assay [1], in [2], in assay [3], in assay [4], in assay [8] and in [11] was “inactive” in each case. The Potency result in assay [15], in assay [16] and in assay [18] was “inactive” in each case. Moreover, the compound was classed as inactive in assay [6], in assay [7], in [9], in assay [10], in [12] and in assay [13]. Also, the compound was called inactive in [14], in [17] and in [19].

Take `O=[N+]([O-])/N=C1\NCCN1Cc1ccc(Cl)nc1`: the Potency entry in [1], in [2], in assay [3], in assay [4], in assay [5] and in assay [8] was “inactive” throughout. For the same compound, the Potency entry in assay [11], in assay [15], in [16] and in [18] was “inactive” in each case. For the same compound, the outcome in assay [6], in assay [7], in assay [9], in assay [10], in assay [12] and in assay [13] was inactive. Moreover, the compound was classed as inactive in [14], in assay [17] and in [19].
